# Experimental data from PubChem BioAssay AID2061317 (National Center for Advancing Translational Sciences (NCATS), 2025).
# Inconclusive results are not listed. Activity calls are given as the source filed them. Calls come from the whole dose curve; as a rule, active = well fitted inhibition curve with a large enough effect; inconclusive = small, poorly fitted or top-dose-only effect; inactive = flat fitted curve, though single readings scatter. Non-standard residues stand in square brackets, D forms with d. Residues, ends and D or L forms follow the SMILES beside them. Dolaproine = CO[C@@H]([C@@H]1CCCN1)[C@@H](C)C(=O)O; Dil = CC[C@H](C)[C@H](NC)[C@@H](CC(=O)O)OC; NMeV = CN[C@H](C(=O)O)C(C)C
# Experiment: Identification of antibody-drug conjugate (ADC) payloads which are substrates of ATP-binding cassette drug efflux transporters: ABCB1-HEK293-MDR-19 cell line with tariquidar
# Settings: HEK293 ABCB1 (MDR-19) + tariquidar, CellTiter-Glo viability, 48 h
# Text: Antibody-drug conjugates (ADCs) feature an antibody recognizing a specific protein joined to a potent toxic payload. Numerous antibody-drug conjugates have received FDA approval; however, clinical resistance arises. Resistance mechanisms include decreased expression or mutation of the antibody target, impaired payload release, or increased expression of ATP-binding cassette (ABC) efflux transporters associated with multidrug resistance. We therefore sought to characterize the interaction of ABC multidrug transporters with ADC payloads. We performed a high-throughput screen with 27 common ADC payloads using cells lines expressing ABC transporters P-glycoprotein (P-gp, encoded by ABCB1) or ABCG2 (encoded by ABCG2). Confirmatory assays were also performed using cells transfected to express P-gp, ABCG2, or MRP1 (encoded by ABCC1). Several commonly used ADC payloads were substrates of P-gp, including calicheamicin gamma1, monomethyl auristatin E, DM1, and DM4. All the pyrrolobenzodiazepines tested - SJG136, SGD-1882, SG2057, and SG3199 - were substrates of P-gp, ABCG2, and MRP1. […] These findings highlight the risk of transporter-mediated resistance with certain ADC payloads and underscore the importance of selecting payloads that evade ABC transporter recognition in future ADC development.
# HEK-293 cells were transfected with empty vector (pcDNA) or vector containing the human ABCB1 (MDR-19), ABCG2 (R-5), or ABCC1 gene (MRP1) and were maintained in EMEM with 2 mg/mL G418 added to maintain transporter expression. The HeLa derivative KB-3-1 and the P-gp overexpressing KB-8-5-11 subline were maintained in DMEM; KB-8-5-11 additionally received 100 ng/mL colchicine. H460 parental cells were obtained from the Division of Cancer Treatment and Diagnosis Tumor Repository, National Cancer Institute at Frederick, MD and were cultured in RPMI. The ABCG2 expressing subline H460 MX20 was generated by selecting H460 cells in 20 nM mitoxantrone. Media in all cases was supplemented with 10% FBS and 1% penicillin-streptomycin. We explored 27 common ADC payloads, in two orthogonal, paired cell line sets-a drug selected and transfected set for each transporter--to identify substrates of the ABC transporters P-gp and ABCG2. Compounds were sourced from Levena Biopharma (San Diego, CA), Selleck Chem (Houston, TX), ChemieTek (Indianapolis, IN), or Microsource Discovery Systems (Gaylordsville, CT). Screening was performed as previously described. Briefly, cells were plated at a density of 500 cells/well in 1536 well plates with compounds added using a 1536-head pin tool (Kalypsys, San Diego CA). Cells were incubated with cytotoxic drugs and processed with CellTiter Glo reagent (Promega, Madison, WI) to determine viability after 48 hours. P-gp substrates were identified by comparing compound activity between paired sets of low-expressing (sensitive) and over-expressing (resistant) cell lines.
row,Compound,Potency
1,CN(C)CCOc1ccc2[nH]c(C(=O)N3C[C@@H](CCl)c4c3cc(O)c3ccccc43)cc2c1,0.5 nM (active)
2,Cc1nc(Nc2ncc(C(=O)Nc3c(C)cccc3Cl)s2)cc(N2CCN(CCO)CC2)n1,13300 nM (active)
3,COc1cc2cc(c1Cl)N(C)C(=O)C[C@H](O)[C@]1(C)O[C@H]1[C@H](C)C1C[C@@](O)(NC(=O)O1)[C@H](OC)/C=C/C=C(\C)C2,2650 nM (active)
4,COc1cccc2c1C(=O)c1c(O)c3c(c(O)c1C2=O)C[C@@](O)(C(=O)CO)C[C@@H]3O[C@H]1C[C@H](N)[C@H](O)[C@H](C)O1,33.4 nM (active)
5,CC(C)(C)OC(=O)Nc1ccc2[nH]c(C(=O)N3C[C@@H](CCl)c4c3cc(O)c3ccccc43)cc2c1,11.8 nM (active)
6,CCc1c2c(nc3ccc(O)cc13)-c1cc3c(c(=O)n1C2)COC(=O)[C@]3(O)CC,4.2 nM (active)
7,CCN[C@H]1CO[C@@H](O[C@H]2[C@H](O[C@H]3C#C/C=C\C#C[C@]4(O)CC(=O)C(NC(=O)OC)=C3/C4=C\CSSSC)O[C@H](C)[C@@H](NO[C@H]3C[C@H](O)[C@H](SC(=O)c4c(C)c(I)c(O[C@@H]5O[C@@H](C)[C@H](O)[C@@H](OC)[C@H]5O)c(OC)c4OC)[C@@H](C)O3)[C@@H]2O)C[C@@H]1OC,0.1 nM (active)
8,COC(=O)c1cc2c3c(cc(O)c2[nH]1)N(C(=O)c1cc2cc(OC)c(OC)c(OC)c2[nH]1)CC3CCl (stereo unspecified),0.7 nM (active)
9,CC[C@H](C)[C@@H]([C@@H](CC(=O)N1CCC[C@H]1[C@H](OC)[C@@H](C)C(=O)N[C@@H](Cc1ccccc1)C(=O)O)OC)N(C)C(=O)[C@@H](NC(=O)[C@@H](NC)C(C)C)C(C)C (H-[NMeV]V[Dil][Dolaproine]F-OH),529 nM (active)
10,COc1cccc2c1C(=O)c1c(O)c3c(c(O)c1C2=O)C[C@@](O)(C(=O)CO)C[C@@H]3O[C@H]1C[C@H]2[C@H](O[C@@H]3[C@@H](OC)OCCN32)[C@H](C)O1,0.0265 nM (active)
11,CCN(C(C)=O)[C@H]1CO[C@@H](O[C@H]2[C@H](O[C@H]3C#C/C=C\C#C[C@]4(O)CC(=O)C(NC(=O)OC)=C3/C4=C\CSSSC)O[C@H](C)[C@@H](NO[C@H]3C[C@H](O)[C@H](SC(=O)c4c(C)c(I)c(O[C@@H]5O[C@@H](C)[C@H](O)[C@@H](OC)[C@H]5O)c(OC)c4OC)[C@@H](C)O3)[C@@H]2O)C[C@@H]1OC,1.2 nM (active)
